The values below come from PubChem BioAssay (NCI).

Holding throughout (assay): NCI-60 one-dose screen, 48 h (100 = growth as untreated, 0 = no growth, -100 = all killed)
Settings in all cases: 10 µM unless noted

Experiment [1] concerns NCI-H226 lung.
In experiment [2] the test system is HOP-62 NSCLC.
Experiment [3] concerns NCI-H460 lung.
Experiment [4] concerns HOP-92 NSCLC.
The test system of experiment [5] is NCI-H522 lung.
Experiment [6] deals with A549/ATCC NSCLC.
Experiment [7] relates to 786-0 renal.
Experiment [8] deals with COLO 205 colon.
Experiment [9] has as its system DU-145 prostate.
The test system of experiment [10] is K-562 leukemia.
Experiment [11] concerns MALME-3M melanoma.
Experiment [12] has as its system MDA-MB-231 breast.
Experiment [13] relates to RXF 393 renal.
Experiment [14] concerns SF-268 CNS.
Experiment [15] concerns SF-295 CNS.
Experiment [16] concerns SF-539 CNS.
The subject of experiment [17] is UACC-257 melanoma.
In experiment [18] the test system is M14 melanoma.
Experiment [19] deals with HCT-15 colon.
The test system of experiment [20] is NCI-H322M lung.

This is part of a sample that, as a whole, favours compounds with a hit. Of some 83,000 tested, about 20% had one in any assay.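 The endpoint reported here, percent growth, reads 100 for growth as untreated, 0 for no net growth and -100 for all cells dead.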 Unmarked numbers belong to inactive results. Active and inactive are the calls of the source. Rule for the calls: active = growth percent below 10; inactive = the rest.

For the compound `Cc1nc(-c2cc3ccccc3oc2=O)ccc1C(=O)/C=C/c1ccc(Cl)c(Cl)c1`, the growth is 108% in experiment [1]; 107% in experiment [2]; 100% in [3]; 95.4% in experiment [4]; 98.9% in [5]; 107% in [6]. In addition, the growth is 99.3% in [7]; 113% in experiment [8]; 102% in [9]; 103% in experiment [10]; 96.9% in experiment [11]; 95.5% in experiment [12]. In addition, the growth in experiment [13] was 119%; in [14] it was 99.8%; in experiment [15], 95.7%; in [16], 92.5%; in experiment [17] it was 120%; in [18], 107%. For the same compound, in experiment [19], the growth is 107%.

In the case of `CNC(=O)c1cc(-c2ccc(NC(=O)Nc3ccc(N4CCN(C)CC4)c(C(F)(F)F)c3)cc2)nc2cccnc12`, the growth in experiment [1] is 84.6%; in experiment [2], -78.3% (active); in experiment [3], -76.3% (active); in experiment [4], 79.5%; in experiment [5] it was -71.9% (active); in experiment [6], -81.9% (active). Besides, the growth in experiment [7] was -97.1% (active); in experiment [9], -81.7% (active); in experiment [10] it was -56.9% (active); in experiment [11], -85.5% (active); in experiment [12], -78.4% (active); in experiment [13] it was -78.3% (active). Besides, the growth in experiment [14] was -71.3% (active); in experiment [15], -94.5% (active); in experiment [16] it was -89.2% (active); in experiment [17], -94.3% (active); in experiment [18], -94.2% (active); in experiment [19], -79.5% (active).

Take `Cc1ccc(/C=C/c2nn3c(-c4ccco4)nnc3s2)cc1C`: the growth was 97.1% in [20]; 100% in experiment [2]; 104% in experiment [3]; 93.9% in experiment [4]; 104% in [5]; 94% in experiment [6]. For the same compound, the growth in experiment [7] was 100%; in experiment [8], 126%; in experiment [9] it was 103%; in [10], 97.7%; in experiment [11], 104%; in [12] it was 94.8%. The growth is 112% in experiment [13]; 108% in experiment [14]; 97% in experiment [15]; 99% in experiment [16]; 99.2% in experiment [17]; 108% in experiment [18]. Besides, the growth in [19] was 96%.

Consider `O=C(N/N=C/c1cccs1)c1[nH]c2ccc(Br)cc2c1-c1ccccc1`, for which the growth in experiment [1] was 50.9%; in experiment [20] it was 44.7%; in experiment [2] it was 44.2%; in [3], 6.54% (active); in experiment [4] it was 39.9%; in [6], 23.1%. Also, the growth in [7] is 12%; in [8] it was -67.6% (active); in experiment [9], 20.7%; in experiment [10], 4.72% (active); in experiment [11], 58.2%; in experiment [12], 5.46% (active). Further, the growth in [13] is 62.8%; in experiment [14] it was 35.3%; in experiment [15], 15.9%; in experiment [16], 2.22% (active); in [17] it was 61.2%; in experiment [18], 1.81% (active). Further, the growth in experiment [19] was 9.74% (active).

As to `CCOC(=O)c1sc(NCC(=O)Nc2cccc([N+](=O)[O-])c2)c(C(=O)OCC)c1C`, the growth in experiment [20] is -8.8% (active); in [2], -12.9% (active); in experiment [3], 2.96% (active); in experiment [4] it was -19.5% (active); in [5], -41.5% (active); in experiment [6] it was -38.1% (active). For the same compound, the growth is -12.4% (active) in experiment [7]; -33.4% (active) in [8]; -6.75% (active) in experiment [9]; 5.97% (active) in experiment [10]; -63.7% (active) in experiment [11]; -24.5% (active) in experiment [12]. The growth in experiment [13] was -74% (active); in [14], -25% (active); in experiment [15], -77.5% (active); in [16], -35.1% (active); in experiment [17], -6.79% (active); in [18] it was -73% (active). Besides, the growth in experiment [19] was 2.01% (active).

For the compound `COc1cccc(N2CCN(c3ncnc4c3[nH]c3ccc(F)cc34)C[C@@H]2C)c1`, the growth is -39.9% (active) in experiment [20]; -54.2% (active) in experiment [2]; -17.2% (active) in experiment [3]; -27.1% (active) in experiment [4]; -91.8% (active) in [5]; 2.18% (active) in [6]. Further, the growth in [7] was -58.5% (active); in experiment [8], -88.5% (active); in experiment [9] it was -67.3% (active); in experiment [10], -36% (active); in experiment [11] it was -26.4% (active); in [12] it was -4.16% (active). Moreover, the growth is -27.1% (active) in experiment [13]; -1.64% (active) in experiment [14]; -14.9% (active) in experiment [15]; -32.2% (active) in experiment [16]; -27.6% (active) in experiment [17]; -84.7% (active) in experiment [18]. In addition, the growth in [19] was 18.6%.

`COc1ccc([C@@H]2c3[nH]c4ccccc4c3CC3C(=O)N(C4CCN(Cc5c(F)cccc5F)CC4)CC(=O)N32)c(OC)c1` (stereo partly drawn): the growth was 54.8% [5.26 µM] in [2]; 65.7% [5.26 µM] in [3]; 18.8% [5.26 µM] in experiment [4]; 67.6% [5.26 µM] in experiment [5]; 50% [5.26 µM] in [6]; -35.9% [5.26 µM] (active) in [7]. Moreover, the growth in experiment [8] was 58.3% [5.26 µM]; in [9], 70.7% [5.26 µM]; in experiment [10], 62.2% [5.26 µM]; in experiment [11] it was 68% [5.26 µM]; in experiment [12], 62.3% [5.26 µM]; in [13], 56.4% [5.26 µM]. For the same compound, the growth was 55% [5.26 µM] in experiment [14]; 67.1% [5.26 µM] in experiment [15]; 69.8% [5.26 µM] in experiment [16]; 77.4% [5.26 µM] in [17]; 26.4% [5.26 µM] in experiment [18]; 47.5% [5.26 µM] in experiment [19].

On to `Cn1ccnc1C(=O)/C=C/c1ccc(NC(=O)Nc2ccc(Cl)cc2)cc1`, for which the growth in [20] was 95.1%; in [2] it was 94.8%; in experiment [3] it was 59.6%; in experiment [4], 104%; in experiment [5] it was 78.2%; in [6] it was 86.8%. In addition, the growth in experiment [7] is 56.8%; in [8], 95.9%; in experiment [9], 75.7%; in experiment [10] it was 47.6%; in [11] it was 84.2%; in [12], 73.4%. The growth in experiment [13] is 70.1%; in experiment [14], 81.8%; in experiment [15] it was 85.9%; in experiment [16] it was 83.1%; in experiment [17] it was 100%; in [18] it was 84.4%. Besides, in [19], the growth is 47.1%.

`COc1ccc(/C=N/Nc2ccnc3cc(Cl)ccc23)cc1Cl`: the growth is -42.9% (active) in [2]; -79% (active) in experiment [3]; -57.6% (active) in experiment [4]; -73.7% (active) in [5]; -41.6% (active) in [6]; -94.9% (active) in experiment [7]. Also, the growth in experiment [8] is -82.7% (active); in [9] it was -57% (active); in experiment [10], -52.8% (active); in experiment [11], -78.5% (active); in [12], -71.3% (active); in [13] it was -58% (active). Further, the growth in experiment [14] is -64.7% (active); in experiment [15] it was -53.1% (active); in [16], -90.4% (active); in [17], -84.4% (active); in experiment [18], -84.5% (active); in experiment [19], -20.4% (active).

On to `CS(=O)(=O)c1ccc(-c2nc3ccccn3c2/C=N/Nc2nc(-c3ccc(Cl)cc3)cs2)cc1`, for which the growth is 111% in experiment [20]; 109% in experiment [2]; 102% in experiment [3]; 96.4% in experiment [4]; 96.2% in experiment [5]; 98.2% in experiment [6]. In addition, the growth in [7] was 79.8%; in experiment [8], 112%; in [9] it was 106%; in experiment [10], 78.6%; in experiment [11], 127%; in [12], 106%. Also, the growth is 98.8% in experiment [13]; 110% in experiment [14]; 98.8% in [15]; 105% in experiment [16]; 107% in [17]; 107% in experiment [18]. For the same compound, the growth in experiment [19] is 94.2%.

As for `O=c1[nH]c2ccccc2cc1CSc1ccccc1Nc1nccc(-c2ccc(C(F)(F)F)cc2)n1`, the growth was 78.5% in experiment [2]; 40.8% in experiment [3]; 20.5% in experiment [4]; 80% in [5]; 57.6% in experiment [6]; 45.4% in [7]. The growth was 104% in [8]; 73.4% in experiment [9]; 58.6% in [10]; 63.6% in [11]; 69% in [12]; 2.21% (active) in experiment [13]. The growth was 70.4% in experiment [14]; 72.7% in experiment [15]; 45.5% in experiment [16]; 104% in experiment [17]; 92.1% in [18]; 69.1% in experiment [19].

On to `CCOC(=O)c1c(NC(=O)c2cccc(C(F)(F)F)c2)sc2cc(O)ccc12`, for which the growth in experiment [20] was 98%; in experiment [2] it was 99.3%; in experiment [3], 99.9%; in [4], 102%; in experiment [6], 101%; in [7], 109%. Moreover, the growth in [8] was 107%; in [9], 98.9%; in [10], 97.3%; in [11] it was 92.4%; in experiment [12], 87.1%; in [13] it was 113%. For the same compound, the growth in [14] was 96.9%; in [15] it was 102%; in [16] it was 89.7%; in experiment [17], 108%; in [18] it was 101%; in experiment [19], 92.8%.
